# Experimental data from the supplement of paper PMC6522484.
# ± gives the standard deviation of the averaged measurements.
# Assays:
# DLD1 [1] = test: cell viability (CellTiter-Glo) relative to plate median (fraction of plate median); higher = more viable cells; conditions: 5 µM; treatment time 24 h; reporter: 7TFP
# How it was run: (§1)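 Colorectal cancer cell lines stably transduced with lentiviral TCF/Wnt firefly luciferase reporters (7TFP or TCF4/Wnt) were seeded in 384-well plates. 24 h later they received library compounds at a final 5 µM for 24 h. Parallel plates were read for firefly luciferase or CellTiterGlo luminescence on a Tecan F500 reader. Each well's signal was normalised to the plate median (webcellHTS2, additive, no log transformation), and the mean of two independent replicates is reported.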
# HCT116 = test: as above; conditions: 5 µM; treatment time 24 h; reporter: TCF4/Wnt
# How it was run: as §1
# SW480 [2] = test: as above; conditions: 5 µM; treatment time 24 h; reporter: 7TFP
# How it was run: as §1
# DLD1 [3] = test: TCF/Wnt firefly luciferase reporter signal relative to plate median (fraction of plate median); higher = higher Wnt reporter signal; conditions: 5 µM; treatment time 24 h; reporter: 7TFP
# How it was run: as §1
# SW480 [4] = test: as above; conditions: 5 µM; treatment time 24 h; reporter: 7TFP
# How it was run: as §1
Structure (SMILES),cell viability (DLD1 [1]),cell viability (HCT116),cell viability (SW480 [2]),TCF/Wnt firefly luciferase reporter signal (DLD1 [3]),TCF/Wnt firefly luciferase reporter signal (SW480 [4])
COc1cc(OC)c2c(c1)O[C@H](c1ccc(OC)c(OC)c1)[C@@H](O)C2,0.924 ± 0.071,0.955 ± 0.047,0.973 ± 0.096,0.952 ± 0.023,1.01 ± 0.014
CC([C@H](O)c1ccccc1)N(C)C (stereo not given in full),0.991 ± 0.0014,1.015 ± 0.0071,0.966 ± 0.091,0.915 ± 0.09,0.975 ± 0.05
C=C(C)c1cc2cc(C(C)=O)c(O)cc2o1,1.14 ± 0.13,1.06 ± 0.071,1.07 ± 0.057,1.21 ± 0.29,1.12 ± 0.085
CC[C@H](C)[C@H]1O[C@]2(C=C[C@@H]1C)C[C@@H]1C[C@@H](C/C=C(\C)[C@@H](O[C@H]3C[C@H](OC)[C@@H](O[C@H]4C[C@H](OC)[C@@H](O)[C@H](C)O4)[C@H](C)O3)[C@@H](C)/C=C/C=C3\CO[C@@H]4[C@H](O)C(C)=C[C@@H](C(=O)O1)[C@]34O)O2.CO[C@H]1C[C@H](O[C@H]2[C@H](C)O[C@@H](O[C@@H]3/C(C)=C/C[C@@H]4C[C@@H](C[C@]5(C=C[C@H](C)[C@@H](C(C)C)O5)O4)OC(=O)[C@@H]4C=C(C)[C@@H](O)[C@H]5OC/C(=C\C=C\[C@@H]3C)[C@]54O)C[C@@H]2OC)O[C@@H](C)[C@@H]1O,0.893 ± 0.083,0.931 ± 0.0028,1.01,0.977 ± 0.089,0.987 ± 0.033
S=C=NCc1ccccc1,0.961 ± 0.053,0.928 ± 0.039,0.959 ± 0.012,0.748 ± 0.17,0.822 ± 0.071
CN1C[C@H](C(=O)N[C@]2(C)O[C@@]3(O)[C@@H]4CCCN4C(=O)[C@H](Cc4ccccc4)N3C2=O)C[C@@H]2c3cccc4[nH]cc(c34)C[C@H]21,0.89 ± 0.098,0.878 ± 0.054,1 ± 0.037,0.9 ± 0.052,0.884 ± 0.0057
CC(C)=CCCC1(C)C=Cc2c(O)c3c(c(CC=C(C)C)c2O1)OC12C(=CC4CC1C(C)(C)OC2(C/C=C(/C)C(=O)O)C4O)C3=O (stereo not given),0.911 ± 0.11,0.979 ± 0.016,0.996 ± 0.1,0.848 ± 0.069,0.921 ± 0.054
COC(=O)C(c1ccccc1)C1CCCCN1 (stereo not given),1.025 ± 0.0071,1.05 ± 0.064,1.01 ± 0.035,1.03 ± 0.021,1.04 ± 0.088
O=[N+]([O-])c1cc([As](=O)(O)O)ccc1O,1.07 ± 0.14,1.07 ± 0.14,1.075 ± 0.0071,1.01 ± 0.19,0.959 ± 0.1
C[C@]12CC[C@H](Cl)C[C@@H]1CC[C@@H]1[C@@H]2CC[C@]2(C)C(=O)CC[C@@H]12 [3beta-CHLOROANDROSTANONE],1.08 ± 0.05,0.981 ± 0.041,1.06 ± 0.071,1.07 ± 0.13,1.115 ± 0.0071
C=C(C)[C@H]1Cc2c(ccc3c(=O)c4c(oc23)COc2cc(OC)c(OC)cc2-4)O1,1.07 ± 0.12,1 ± 0.041,1.12 ± 0.2,1.04 ± 0.099,0.919 ± 0.13
O=C([O-])c1ccccc1-c1c2cc(Br)c(=O)cc-2oc2[c]([Hg+])c([O-])c(Br)cc12.[Na+].[Na+].[OH-],0.955 ± 0.0071,0.961 ± 0.13,0.945 ± 0.0099,1 ± 0.15,0.934 ± 0.052
CC[C@H]1[C@@H]2C[C@H]3[C@@H]4N(C)c5ccccc5[C@]45C[C@@H]([C@@H]2[C@H]5O)N3[C@@H]1O,0.898 ± 0.03,0.899 ± 0.1,0.95 ± 0.023,0.942 ± 0.0085,1.05 ± 0.05
CCCN1C[C@H](CSC)C[C@@H]2c3cccc4[nH]cc(c34)C[C@H]21,0.934 ± 0.0057,0.986 ± 0.049,0.863 ± 0.086,1,1.015 ± 0.0071
COc1ccc(C(=O)O)cc1OC,0.902 ± 0.18,1.04 ± 0.098,0.984 ± 0.023,0.949 ± 0.087,0.9985 ± 0.0021
CC(=O)O[C@@H]1C[C@H]2C(C)(C)C(=O)C=C[C@]2(C)[C@H]2CC[C@]3(C)C(=CC(=O)O[C@H]3c3ccoc3)[C@@]21C,0.99 ± 0.086,0.997 ± 0.075,0.963 ± 0.016,1.03 ± 0.1,0.975 ± 0.05
CN1[C@@H]2CC[C@H]1C[C@@H](OC(c1ccccc1)c1ccccc1N)C2 (stereo not given in full),0.982 ± 0.096,0.954 ± 0.0085,1.03 ± 0.028,0.999 ± 0.16,0.8705 ± 0.0035
NCC1(CC(=O)O)CCCCC1,1 ± 0.083,1.08 ± 0.021,0.981 ± 0.013,1.07 ± 0.057,1.1 ± 0.064

Structure (SMILES),cell viability (DLD1 [1]),cell viability (HCT116),cell viability (SW480 [2]),TCF/Wnt firefly luciferase reporter signal (DLD1 [3]),TCF/Wnt firefly luciferase reporter signal (SW480 [4])
C=C[C@H]1CN2CC[C@H]1C[C@H]2[C@H](OC(=O)OCC)c1ccnc2ccc(OC)cc12,1.01 ± 0.06,0.911 ± 0.063,0.995 ± 0.035,0.956 ± 0.013,0.98 ± 0.1
CNC(=O)ON=C(C)SC,1.01 ± 0.021,0.928 ± 0.1,0.985 ± 0.035,0.98 ± 0.029,0.933 ± 0.058
C/C=C/[C@H]1O[C@@](O)([C@@H](C)[C@H](O)[C@H](C)[C@H]2OC(=O)/C(OC)=C/C(C)=C/[C@@H](C)[C@@H](O)[C@@H](CC)[C@@H](O)[C@H](C)C/C(C)=C/C=C/[C@@H]2OC)C[C@@H](O[C@H]2C[C@@H](O)[C@H](OC(N)=O)[C@@H](C)O2)[C@@H]1C [Concanamycin A],0.886 ± 0.095,0.998 ± 0.059,1.04 ± 0.035,0.806 ± 0.2,0.9 ± 0.12
Nc1ncn[nH]1,0.973 ± 0.067,1.09 ± 0.11,1 ± 0.029,0.957 ± 0.089,0.978 ± 0.012
CC(=O)O[C@H]1[C@H]2[C@@H](OC(=O)Cc3ccccc3)[C@@H](C)C[C@]2(OC(C)=O)C(=O)/C(C)=C/[C@@H]2[C@H](CC[C@@]13CO3)C2(C)C,1.06 ± 0.097,1.01 ± 0.086,1.06 ± 0.021,1.09 ± 0.014,1.075 ± 0.0071
COc1ccc(CCN2CCC(Nc3nc4ccccc4n3Cc3ccc(F)cc3)CC2)cc1,0.977 ± 0.089,0.982 ± 0.069,1.06 ± 0.021,1.01 ± 0.017,1.035 ± 0.0071
c1cc2c(cc1[C@H]1OC[C@H]3[C@@H]1CO[C@H]3c1ccc3c(c1)OCO3)OCO2,1.03 ± 0.014,1.03 ± 0.13,0.952 ± 0.068,1.09 ± 0.064,0.932 ± 0.21
CCC1(C2=NCCN2)Cc2ccccc2O1 (stereo not given),0.9965 ± 0.005,1.04 ± 0.021,1.02 ± 0.09,1.015 ± 0.0071,1.04 ± 0.035
c1ccc2nc(N3CCNCC3)ccc2c1,0.9935 ± 0.0092,1.02 ± 0.081,0.974 ± 0.025,1.02 ± 0.15,0.932 ± 0.028
CCN1C[C@]2(OC(=O)c3ccccc3NC(C)=O)CC[C@H](OC)[C@@]34[C@@H]2C[C@@H]([C@@H]13)[C@@]1(O)C[C@H](OC)[C@H]2C[C@@H]4[C@]1(O)[C@H]2OC,0.987 ± 0.033,0.988 ± 0.032,0.9965 ± 0.005,0.905 ± 0.083,0.98 ± 0.057
CC[C@@H](C)C(=O)O[C@H]1[C@H](O)[C@H]2[C@@H](CN3C[C@@H](C)CC[C@H]3[C@@]2(C)O)[C@@H]2C[C@]34O[C@]5(O)[C@@H](OC(=O)[C@](C)(O)[C@@H](C)O)CC[C@@]3(C)[C@@H]5[C@@H](OC(C)=O)[C@@H](OC(C)=O)[C@H]4[C@@]21O (stereo in doubt),1.03 ± 0.035,1.17 ± 0.085,1.08 ± 0.028,1.18 ± 0.092,1.08 ± 0.071
CC1CC(Cl)CCC1C(=O)OC(C)(C)C (stereo not given),0.973 ± 0.052,1.045 ± 0.0071,0.956 ± 0.025,0.976 ± 0.034,0.989 ± 0.03
Nc1ccccc1C(=O)O [Anthranilic acid],0.906 ± 0.16,1 ± 0.037,0.98 ± 0.015,0.89 ± 0.044,1.04 ± 0.057
COc1cc([C@@H]2c3cc4c(cc3[C@H](OC(C)=O)[C@H]3COC(=O)[C@@H]23)OCO4)cc(OC)c1OC,0.903 ± 0.098,0.904 ± 0.027,1.02 ± 0.028,0.693 ± 0.014,0.867 ± 0.092
CCn1cc(C(=O)O)c(=O)c2cc3c(cc21)OCO3,0.96 ± 0.016,0.949 ± 0.031,0.847 ± 0.27,0.893 ± 0.058,1 ± 0.11
CN1CCc2cc3c(cc2C1O)OCO3 (stereo not given),1.01 ± 0.026,1.03 ± 0.047,0.995 ± 0.021,0.956 ± 0.037,0.942 ± 0.064
CC[C@@H](CO)NC(=O)[C@@H]1C=C2c3cccc4[nH]cc(c34)C[C@H]2N(C)C1,0.968 ± 0.045,1.02 ± 0.028,0.957 ± 0.054,1.04 ± 0.028,1.075 ± 0.0071
CC(=O)O[C@H]1C[C@H](O[C@H]2[C@@H](O)C[C@H](O[C@H]3[C@@H](O)C[C@H](O[C@H]4CC[C@@]5(C)[C@H](CC[C@@H]6[C@@H]5C[C@@H](O)[C@]5(C)[C@@H](C7=CC(=O)OC7)CC[C@]65O)C4)O[C@@H]3C)O[C@@H]2C)O[C@H](C)[C@H]1O[C@@H]1O[C@H](CO)[C@@H](O)[C@H](O)[C@H]1O,0.65 ± 0.044,0.636 ± 0.0042,0.851 ± 0.078,0.264 ± 0.13,0.584 ± 0.057
